# Experimental data from paper PMC5540273 (PLoS ONE, 2017).
# Assays:
# Conditions in all cases: concentration: 1 μM, replicates: in singlicate; n = 1
# [1] = test system: RPS6KA5(Kin.Dom.2-C-terminal)
# [2] = test system: T1, RSK1(Kin.Dom.1-N-terminal)
# T1 construct: gene RPS6KA1
# [3] = test system: T2, RSK1(Kin.Dom.2-C-terminal)
# T2 construct: gene RPS6KA1
# [4] = test system: T3, RSK2(Kin.Dom.1-N-terminal)
# T3 construct: gene RPS6KA3
# [5] = test system: T4, RSK2(Kin.Dom.2-C-terminal)
# T4 construct: gene RPS6KA3
# [6] = test system: T5, RSK3(Kin.Dom.1-N-terminal)
# T5 construct: gene RPS6KA2
# [7] = test system: T6, RSK3(Kin.Dom.2-C-terminal)
# T6 construct: gene RPS6KA2
# [8] = test system: T7, RSK4(Kin.Dom.1-N-terminal)
# T7 construct: gene RPS6KA6
# [9] = test system: T8, RSK4(Kin.Dom.2-C-terminal)
# T8 construct: gene RPS6KA6
# [10] = test system: S6K1
# [11] = test system: SBK1
# [12] = test system: SGK2
# [13] = test system: SGK3
# [14] = test system: SGK
# [15] = test system: SIK2
# [16] = test system: SIK
# [17] = test system: SLK
# [18] = test system: T9, SNARK
# T9 construct: gene NUAK2
# [19] = test system: SNRK
# [20] = test system: SRC
# 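Note: KINOMEscan kinase panel screen.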
SMILES,%Inh [1] [%],%Inh [2] [%],%Inh [3] [%],%Inh [4] [%],%Inh [5] [%],%Inh [6] [%],%Inh [7] [%],%Inh [8] [%],%Inh [9] [%],%Inh [10] [%],%Inh [11] [%],%Inh [12] [%],%Inh [13] [%],%Inh [14] [%],%Inh [15] [%],%Inh [16] [%],%Inh [17] [%],%Inh [18] [%],%Inh [19] [%],%Inh [20] [%]
COc1ccc(-c2oc3ncnc(N)c3c2-c2ccc(OC)cc2)cc1 [SB-589132],0,29,30,9,30,5,0,0,69,16,0,5,0,9,2,1,20,0,0,40
Cc1cc(N2CCC(NS(=O)(=O)c3ccc(F)cc3)CC2)nc(Nc2cccc(C#N)c2)n1.O=C(O)C(F)(F)F [GSK1653537],0,7,0,3,20,18,0,62,10,0,0,0,0,0,0,0,13,0,0,5
C[C@H]1CC[C@@H](C(=O)Nc2ccccc2)CN1c1cc(-c2ccc3c(N)n[nH]c3c2)nc(N)n1 [GSK2283293],0,18,8,0,21,0,9,0,23,0,9,0,7,0,0,0,0,7,0,0
Cn1ccc2ncnc(Nc3ccc(Oc4cccc(Cl)c4)c(Cl)c3)c21,11,13,0,20,0,19,10,29,14,0,15,11,10,0,0,37,33,13,0,12
Cn1ccc2ncnc(Oc3ccc(NC(=O)Nc4cccnc4)c(Cl)c3)c21,13,0,41,1,0,0,17,0,3,0,0,8,0,3,0,19,9,0,0,16
CCc1nc(-c2cccc(N(C)S(=O)(=O)c3ccccc3)c2)c(-c2ccnc(Nc3ccc(N4CCN(C(C)=O)CC4)nc3)n2)s1 [GSK1645895],2,26,24,0,1,8,23,0,20,7,5,0,19,0,0,0,3,23,0,16
Nc1nc(-c2ccc3c(N)n[nH]c3c2)cc(N2CCCCC2)n1 [GSK2228768],0,0,0,0,0,15,0,0,0,0,3,0,0,0,0,0,5,0,0,15
Nc1nccc2scc(-c3ccc4c(c3)CCN4C(=O)Cc3cc(F)ccc3F)c12 [GSK2587663],0,12,15,3,7,29,0,0,13,0,11,0,0,0,0,0,13,0,8,0
O=C(Nc1ccccc1F)NC1CCN(c2ccnc(Nc3ccc(F)cc3)n2)C1 (stereo not shown) [GSK1379722],19,8,0,14,28,13,0,0,0,11,21,0,0,0,0,0,5,0,0,0
Cl.Cl.c1ccc(-c2cc3ccncc3cc2OC2CCNCC2)cc1 [GSK1122999],8,22,21,9,55,0,6,0,30,7,12,7,11,0,0,0,40,23,14,0
Fc1cccc(COc2ccc(Nc3ncnc4nn5ccccc5c34)cc2Cl)c1 [GW689066],0,4,0,0,0,0,0,0,0,0,2,0,0,0,0,0,2,0,0,0
